Measured values: PubChem BioAssay (Tox21)
Inconclusive results are not listed. Where a call stands in place of a potency, no number is given. Activity calls are given as the source filed them. Calls follow the shape of the full dose curve.

Target: Acetylcholinesterase (Homo sapiens) (UniProt P22303)
Experiment: Acetylcholinesterase (AChE) small molecule antagonists: fluorescence cell-based qHTS assay (AID 1347398); also: nearly all actives have a fitted effect of over 50% in size
Conditions: SH-SY5Y cells; Potency: AChE activity; outcome: AChE activity; series mostly up to 115 µM
Procedure, shortened: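 Thiocholine generated from acetylthiocholine by SH-SY5Y cell AChE is detected with Thiolite Green (Ex/Em 490/520 nm) after 40 min at room temperature, following 30 min compound pretreatment at 37 C.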

Sequence of Acetylcholinesterase (Homo sapiens) (P22303 whole entry, looked up): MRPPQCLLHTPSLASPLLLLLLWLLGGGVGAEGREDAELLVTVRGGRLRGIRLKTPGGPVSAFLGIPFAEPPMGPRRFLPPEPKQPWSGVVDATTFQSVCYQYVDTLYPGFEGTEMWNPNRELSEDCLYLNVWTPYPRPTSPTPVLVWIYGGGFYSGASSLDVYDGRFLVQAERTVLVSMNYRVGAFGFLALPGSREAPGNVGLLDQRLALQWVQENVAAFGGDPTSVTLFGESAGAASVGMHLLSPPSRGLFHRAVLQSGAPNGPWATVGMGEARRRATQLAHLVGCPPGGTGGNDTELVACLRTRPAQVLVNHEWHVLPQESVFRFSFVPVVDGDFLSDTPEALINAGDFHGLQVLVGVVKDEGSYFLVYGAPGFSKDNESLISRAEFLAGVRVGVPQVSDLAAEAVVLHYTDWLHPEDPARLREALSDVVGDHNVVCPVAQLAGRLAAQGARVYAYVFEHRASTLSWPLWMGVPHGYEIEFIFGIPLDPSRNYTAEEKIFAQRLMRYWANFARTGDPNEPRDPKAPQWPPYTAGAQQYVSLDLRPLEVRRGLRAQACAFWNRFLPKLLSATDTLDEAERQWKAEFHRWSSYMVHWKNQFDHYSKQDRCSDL

| SMILES | Potency | outcome |
| --- | --- | --- |
| O=C(OCCOCCOC(=O)c1ccccc1)c1ccccc1 | inactive | – |
| O=S(=O)(O)c1ccc2nc(-c3ccccc3)[nH]c2c1 | inactive | – |
| O=C1OC2(c3cc(Br)c(O)c(Br)c3Oc3c2cc(Br)c(O)c3Br)c2c(Cl)c(Cl)c(Cl)c(Cl)c21 | inactive | – |
| Cc1ccc([N+](=O)[O-])c(N)c1 | inactive | – |
| CC(C)Nc1ccccc1 | inactive | – |
| CN(C)c1ccc(C(c2ccccc2)c2ccc(N(C)C)cc2)cc1 | inactive | – |
| CCC(=O)O | inactive | – |
| COc1ccc(-n2nc(CCC(=O)N(C)O)cc2-c2ccc(Cl)cc2)cc1 | inactive | – |
| CC1=CC(O)CC(C)(C)C1 (stereo not given) | inactive | – |
| Nc1nc(F)nc2c1ncn2[C@@H]1O[C@H](CO)[C@@H](O)[C@@H]1O | inactive | – |
| Cc1ccc(S(=O)(=O)NCl)cc1 | inactive | – |
| c1cc[nH]c1 | inactive | – |
| CCN(CC)C(=O)c1ccc(O)c(OC)c1 | inactive | – |
| CC(C)C(=O)OC(=O)C(C)C | inactive | – |
| CCOC(=O)c1ccc(OC(=O)CCCCCN=C(N)N)cc1 | – | inactive |
| NS(=O)(=O)c1ccc(C(=O)O)cc1 | inactive | – |
| COc1ccc2c(c1)c(CC(=O)OC/C=C(\C)CC/C=C(\C)CCC=C(C)C)c(C)n2C(=O)c1ccc(Cl)cc1 | inactive | – |
| c1cc(C(c2ccc(OCC3CO3)cc2)c2ccc(OCC3CO3)cc2)ccc1OCC1CO1 (stereo not given) | inactive | – |
| CC1(C)OC(=O)NC1=O | inactive | – |
| CC1(C)[C@@H]2CC[C@]3(C2)[C@@H]1C(=O)CCC3(C)C | inactive | – |

| SMILES | Potency | outcome |
| --- | --- | --- |
| CCC(=O)c1ccc(O)cc1 | inactive | – |
| COC(=O)Nc1nc2ccc(C(=O)c3cccs3)cc2[nH]1 | inactive | – |
| O=C(O)c1cc(C(=O)O)cc([N+](=O)[O-])c1 | inactive | – |
| O=C(c1ccc(O)cc1)c1ccc(O)c(O)c1O | inactive | – |
| c1ccc2nccnc2c1 | inactive | – |
| OC[C@H]1O[C@@H](OCCc2ccc(O)cc2)[C@H](O)[C@@H](O)[C@@H]1O | inactive | – |
| Cc1cn([C@H]2C[C@H](N=[N+]=[N-])[C@@H](CO)O2)c(=O)[nH]c1=O | inactive | – |
| CCCCCCCCCCCCCCCCCC#N | inactive | – |
| O=C1CCCCCN1SSN1CCCCCC1=O | inactive | – |
| CC(C)C(=O)OC/C=C/c1ccccc1 | inactive | – |
| CCCC(C)CC (stereo not given) | inactive | – |
| CC(C)(O)c1coc(S(=O)(=O)NC(=O)Nc2c3c(cc4c2CCC4)CCC3)c1 | inactive | – |
| CC(O)(P(=O)(O)O)P(=O)(O)O | inactive | – |
| CCc1cc2cc(OC)c(OC)cc2c(Cc2ccccc2)n1 | inactive | – |
| N[C@@H](Cc1cc(I)c(Oc2ccc(O)c(I)c2)c(I)c1)C(=O)O | inactive | – |
| CN1CCN(c2c(F)cc3c(=O)c(C(=O)O)cn4c3c2SCC4)CC1 | inactive | – |
| Fc1ccccc1[C@@H](F)COC1CCC(Nc2ncnc3[nH]ncc23)CC1 (stereo not given in full) | inactive | – |
| OC1OC[C@@H](O)[C@H](O)[C@H]1O (stereo not given in full) | inactive | – |
| COc1ccc(C(=O)/C(Br)=C\C(=O)O)cc1 | inactive | – |
| C[n+]1ccn(CCO)c1 | inactive | – |

Target: Acetylcholinesterase (Homo sapiens) (UniProt P22303)
Experiment: Acetylcholinesterase (AChE) small molecule antagonists: enzyme-based qHTS assay with human liver microsomes (AID 1347399); also: nearly all actives have a fitted effect of over 60% in size
Conditions: Potency: qHTS inhibition; outcome: qHTS inhibition; series mostly up to 115 µM
Procedure, shortened: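 Recombinant human AChE (50 mU/mL in the enzyme mix) and human liver microsomes (0.25 mg/mL final) were preincubated with compound and NADPH (0.25 mg/mL final) for 30 min at 37 C. Acetylthiocholine/DTNB was then added; thiocholine was read colorimetrically after 10 min at room temperature.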

| SMILES | Potency | outcome |
| --- | --- | --- |
| O=C(OCCOCCOC(=O)c1ccccc1)c1ccccc1 | inactive | – |
| O=S(=O)(O)c1ccc2nc(-c3ccccc3)[nH]c2c1 | inactive | – |
| O=C1OC2(c3cc(Br)c(O)c(Br)c3Oc3c2cc(Br)c(O)c3Br)c2c(Cl)c(Cl)c(Cl)c(Cl)c21 | inactive | – |
| Cc1ccc([N+](=O)[O-])c(N)c1 | inactive | – |
| CC(C)Nc1ccccc1 | inactive | – |
| CN(C)c1ccc(C(c2ccccc2)c2ccc(N(C)C)cc2)cc1 | inactive | – |
| CCC(=O)O | inactive | – |
| COc1ccc(-n2nc(CCC(=O)N(C)O)cc2-c2ccc(Cl)cc2)cc1 | inactive | – |
| CC1=CC(O)CC(C)(C)C1 (stereo not given) | inactive | – |
| Nc1nc(F)nc2c1ncn2[C@@H]1O[C@H](CO)[C@@H](O)[C@@H]1O | inactive | – |
| Cc1ccc(S(=O)(=O)NCl)cc1 | inactive | – |
| c1cc[nH]c1 | inactive | – |
| CCN(CC)C(=O)c1ccc(O)c(OC)c1 | inactive | – |
| CC(C)C(=O)OC(=O)C(C)C | inactive | – |
| CCOC(=O)c1ccc(OC(=O)CCCCCN=C(N)N)cc1 | – | inactive |
| NS(=O)(=O)c1ccc(C(=O)O)cc1 | inactive | – |
| COc1ccc2c(c1)c(CC(=O)OC/C=C(\C)CC/C=C(\C)CCC=C(C)C)c(C)n2C(=O)c1ccc(Cl)cc1 | inactive | – |
| c1cc(C(c2ccc(OCC3CO3)cc2)c2ccc(OCC3CO3)cc2)ccc1OCC1CO1 (stereo not given) | inactive | – |
| CC1(C)OC(=O)NC1=O | inactive | – |
| CC1(C)[C@@H]2CC[C@]3(C2)[C@@H]1C(=O)CCC3(C)C | inactive | – |

| SMILES | Potency | outcome |
| --- | --- | --- |
| CCC(=O)c1ccc(O)cc1 | inactive | – |
| COC(=O)Nc1nc2ccc(C(=O)c3cccs3)cc2[nH]1 | inactive | – |
| O=C(O)c1cc(C(=O)O)cc([N+](=O)[O-])c1 | inactive | – |
| O=C(c1ccc(O)cc1)c1ccc(O)c(O)c1O | inactive | – |
| c1ccc2nccnc2c1 | inactive | – |
| OC[C@H]1O[C@@H](OCCc2ccc(O)cc2)[C@H](O)[C@@H](O)[C@@H]1O | inactive | – |
| Cc1cn([C@H]2C[C@H](N=[N+]=[N-])[C@@H](CO)O2)c(=O)[nH]c1=O | inactive | – |
| CCCCCCCCCCCCCCCCCC#N | inactive | – |
| O=C1CCCCCN1SSN1CCCCCC1=O | inactive | – |
| CC(C)C(=O)OC/C=C/c1ccccc1 | inactive | – |
| CCCC(C)CC (stereo not given) | inactive | – |
| CC(C)(O)c1coc(S(=O)(=O)NC(=O)Nc2c3c(cc4c2CCC4)CCC3)c1 | inactive | – |
| CC(O)(P(=O)(O)O)P(=O)(O)O | inactive | – |
| CCc1cc2cc(OC)c(OC)cc2c(Cc2ccccc2)n1 | inactive | – |
| N[C@@H](Cc1cc(I)c(Oc2ccc(O)c(I)c2)c(I)c1)C(=O)O | inactive | – |
| CN1CCN(c2c(F)cc3c(=O)c(C(=O)O)cn4c3c2SCC4)CC1 | inactive | – |
| Fc1ccccc1[C@@H](F)COC1CCC(Nc2ncnc3[nH]ncc23)CC1 (stereo not given in full) | inactive | – |
| OC1OC[C@@H](O)[C@H](O)[C@H]1O (stereo not given in full) | inactive | – |
| COc1ccc(C(=O)/C(Br)=C\C(=O)O)cc1 | inactive | – |
| C[n+]1ccn(CCO)c1 | inactive | – |
